PubChem BioAssay (NCI)
Compounds without any hit were thinned out: in the full panel of roughly 79,000, 15% have a hit. Active and inactive are the calls of the source. Rule as the data show it: active = growth inhibition above about 70%; inactive = the rest.

Columns and labels:
[1] = NCI Yeast Anticancer Drug Screen. Data for the rad52 strain (AID 147);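 also: 0% = growth of vehicle-treated control cultures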; settings: S. cerevisiae rad52 mutant growth inhibition, stronger effect = higher value
How it was run: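 Growth of repair-deficient yeast cells was compared between compound-treated and vehicle-treated cultures to give percent inhibition.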

[2] = NCI Yeast Anticancer Drug Screen. Data for the wt1 strain (AID 149);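 also: 0% = growth of vehicle-treated wt1 cultures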; settings: S. cerevisiae wt1 strain (SPY 50644) growth inhibition, stronger effect = higher value
How it was run: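 Each compound is tested on wt1 yeast and the loss of growth versus vehicle gives the inhibition value.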

[3] = NCI Yeast Anticancer Drug Screen. Data for the rad50 strain (AID 155);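 also: 0% = growth of vehicle-only cultures of the same strain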; settings: S. cerevisiae rad50 strain growth inhibition, stronger effect = higher value
How it was run: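 Vehicle-treated cultures provide the reference for the growth inhibition reported for compound-exposed, repair-deficient yeast.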

[4] = NCI Yeast Anticancer Drug Screen. Data for the mec2-1 strain (AID 157); settings: S. cerevisiae mec2-1 strain, stronger effect = higher value
How it was run: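 Compounds were applied to mec2-1 yeast cells. Their growth was then compared with that of vehicle-treated cultures to give growth inhibition.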

[5] = NCI Yeast Anticancer Drug Screen. Data for the rad14 strain (AID 159);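 also: 0% = growth of vehicle-treated control cultures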; settings: S. cerevisiae rad14 strain growth inhibition, stronger effect = higher value
How it was run: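 Inhibition of growth is reported for a repair-deficient yeast mutant following compound treatment, calculated relative to cultures that received vehicle.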

[6] = NCI Yeast Anticancer Drug Screen. Data for the sgs1 mgt1 strain (AID 161);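 also: 0% = growth of cultures given vehicle only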; settings: S. cerevisiae sgs1 mgt1 strain, stronger effect = higher value
How it was run: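 Growth of a repair-deficient yeast mutant was monitored after compound treatment and expressed as inhibition relative to vehicle-treated cultures.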

[7] = NCI Yeast Anticancer Drug Screen. Data for the CLN2oe strain (AID 163);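 also: 0% = growth of vehicle-only control cultures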; settings: S. cerevisiae CLN2oe strain, stronger effect = higher value
How it was run: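 Cells of an engineered yeast line with disturbed cell-cycle regulation are treated with compound. Inhibition of growth is then calculated relative to the vehicle-treated reference.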

[8] = NCI Yeast Anticancer Drug Screen. Data for the cln2 rad14 strain (AID 165);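 also: 0% = growth equal to vehicle treated cultures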; settings: S. cerevisiae cln2 rad14 strain, stronger effect = higher value
How it was run: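 Strain: cln2 rad14 yeast, altered in cell cycle control and DNA damage repair. Read-out: growth inhibition vs vehicle.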

[9] = NCI Yeast Anticancer Drug Screen. Data for the bub3 strain (AID 167); settings: S. cerevisiae bub3 mutant strain, stronger effect = higher value
How it was run: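 Mutant yeast screening strain plus compound; vehicle-treated cultures serve as the 0% inhibition reference.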

[10] = NCI Yeast Anticancer Drug Screen. Data for the wt2 strain (AID 169); settings: S. cerevisiae wt2 strain growth inhibition, stronger effect = higher value
How it was run: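 Growth of compound-treated yeast is measured and expressed as inhibition relative to vehicle-only controls.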

[11] = NCI Yeast Anticancer Drug Screen. Data for the mlh1 strain (AID 171);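 also: 0% = growth of vehicle-treated control cultures of the same strain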; settings: S. cerevisiae mlh1 strain growth inhibition, stronger effect = higher value
How it was run: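 Test agents were incubated with yeast bearing a defined DNA damage repair or cell cycle control alteration; values are growth inhibition normalised to vehicle-treated cultures.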

[12] = NCI Yeast Anticancer Drug Screen. Data for the sgs1 strain (AID 173);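 also: 0% = growth of vehicle-only control cultures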; settings: S. cerevisiae sgs1 mutant, stronger effect = higher value
How it was run: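 Strain with an altered DNA repair or cell cycle pathway exposed to compound. Growth then measured. Value = inhibition versus vehicle control.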

[13] = NCI Yeast Anticancer Drug Screen. Data for the mlh1 rad18 strain (AID 175); settings: S. cerevisiae mlh1 rad18 strain growth inhibition, stronger effect = higher value
How it was run: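 A repair-deficient yeast strain is exposed to test compound, and growth is scored relative to vehicle-treated controls.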

[14] = NCI Yeast Anticancer Drug Screen. Data for the rad18 strain (AID 177); settings: S. cerevisiae rad18 mutant growth inhibition, stronger effect = higher value
How it was run: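 DNA-repair-defective yeast; compound treatment; growth inhibition scored against vehicle.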

[15] = NCI Yeast Anticancer Drug Screen. Data for the rad50EPP+ strain (AID 151);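 also: 0% = growth of vehicle-treated control cultures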; settings: S. cerevisiae rad50 mutant strain, stronger effect = higher value
How it was run: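 Measured: growth inhibition of rad50EPP+ yeast. Reference: vehicle-treated controls. Screen uses strains with defined genetic alterations in DNA damage repair or cell cycle control.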

[16] = NCI Yeast Anticancer Drug Screen. Data for the mgt1 strain (AID 153); settings: S. cerevisiae mgt1 mutant growth inhibition, stronger effect = higher value
How it was run: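 Compounds were applied to mgt1 mutant yeast, and growth was then compared against vehicle-treated control cultures to give percent inhibition.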

[17] = at 5.0 µM (retest, dose inferred, filed as 0.5)
[18] = at 50.0 µM (retest, dose inferred, filed as 5.0)

Measured: growth inhibition

CCN(CC)CC(O)C1CCC(c2ccccc2)CC1 (centres undefined)
active: [1]; at 100.0 µM 78% | [3]; [18] 78% | [3]; at 50.0 µM 84.8% | [3]; at 100.0 µM 83% | [4]; [18] 76% | [4]; at 100.0 µM 79% | [5]; at 33.0 µM 89% | [5]; at 100.0 µM 98% | [6]; [18] 95% | [6]; at 50.0 µM 92.7% | [7]; at 100.0 µM 80% | [8]; [18] 70% | [9]; [18] 87% | [9]; at 50.0 µM 83% | [9]; at 100.0 µM 84% | [10]; at 100.0 µM 83% | [11]; at 100.0 µM 91% | [12]; at 33.0 µM 72% | [12]; at 100.0 µM 93% | [13]; [18] 86% | [14]; at 100.0 µM 78%
inactive: [1]; at 1.2 µM 2% | [1]; at 3.7 µM 11% | [1]; at 11.0 µM 22% | [1]; at 33.0 µM 52% | [2]; at 1.2 µM 1% | [2]; at 3.7 µM 10% | [2]; at 11.0 µM 5% | [2]; at 33.0 µM 13% | [2]; at 100.0 µM 40% | [3]; at 1.2 µM 5% | [3]; at 3.7 µM 12% | [3]; [17] 13% | [3]; at 11.0 µM 22% | [3]; at 33.0 µM 61% | [4]; at 1.2 µM 3% | [4]; at 3.7 µM 12% | [4]; [17] 11% | [4]; at 11.0 µM 16% | [4]; at 33.0 µM 42% | [4]; at 50.0 µM 36% | [5]; at 1.2 µM 13% | [5]; at 3.7 µM 34% | [5]; at 11.0 µM 41% | [6]; [17] 31% | [7]; at 1.2 µM 6% | [7]; at 3.7 µM 10% | [7]; at 11.0 µM 41% | [7]; at 33.0 µM 55% | [8]; [17] 28% | [8]; at 50.0 µM 65.3% | [9]; at 1.2 µM 1% | [9]; at 3.7 µM 8% | [9]; [17] 27% | [9]; at 11.0 µM 30% | [9]; at 33.0 µM 64% | [10]; at 1.2 µM 3% | [10]; at 3.7 µM 9% | [10]; at 11.0 µM 16% | [10]; at 33.0 µM 45% | [11]; at 1.2 µM 3% | [11]; at 3.7 µM 10% | [11]; at 11.0 µM 24% | [11]; at 33.0 µM 62% | [12]; at 1.2 µM 3% | [12]; at 3.7 µM 16% | [12]; at 11.0 µM 32% | [13]; [17] 36% | [13]; at 50.0 µM 68.9% | [14]; at 1.2 µM 7% | [14]; at 3.7 µM 12% | [14]; at 11.0 µM 13% | [14]; at 33.0 µM 32%

CCCCCCCCCCCCCCCCNC(=O)/C(=C\c1ccc(Cl)c(Cl)c1)NC(=O)c1ccccc1
active: [1]; at 100.0 µM 77% | [3]; [18] 75% | [3]; at 50.0 µM 93.2% | [4]; at 50.0 µM 94.2% | [9]; at 50.0 µM 88.8% | [9]; at 100.0 µM 87% | [13]; at 50.0 µM 89.2%
inactive: [1]; at 1.2 µM 21% | [1]; at 3.7 µM 8% | [1]; at 11.0 µM 18% | [1]; at 33.0 µM 11% | [2]; at 1.2 µM -41% | [2]; at 3.7 µM -2% | [2]; at 11.0 µM -4% | [2]; at 33.0 µM -6% | [2]; at 100.0 µM 9% | [3]; at 1.2 µM -2% | [3]; at 3.7 µM 0% | [3]; [17] 14% | [3]; at 11.0 µM -2% | [3]; at 33.0 µM -4% | [3]; at 100.0 µM 49% | [4]; at 1.2 µM 11% | [4]; at 3.7 µM -5% | [4]; [17] 8% | [4]; at 11.0 µM -7% | [4]; at 33.0 µM -2% | [4]; [18] 29% | [4]; at 100.0 µM 33% | [5]; at 1.2 µM -1% | [5]; at 3.7 µM 0% | [5]; at 11.0 µM -4% | [5]; at 33.0 µM 4% | [5]; at 100.0 µM 43% | [6]; [17] -5% | [6]; [18] 13% | [6]; at 50.0 µM 55% | [7]; at 1.2 µM -11% | [7]; at 3.7 µM -7% | [7]; at 11.0 µM -6% | [7]; at 33.0 µM -13% | [7]; at 100.0 µM 52% | [8]; [17] 46% | [8]; [18] -10% | [8]; at 50.0 µM 59.2% | [9]; at 1.2 µM -3% | [9]; at 3.7 µM -4% | [9]; [17] 3% | [9]; at 11.0 µM -6% | [9]; at 33.0 µM -7% | [9]; [18] 43% | [10]; at 1.2 µM 0% | [10]; at 3.7 µM 1% | [10]; at 11.0 µM 0% | [10]; at 33.0 µM 5% | [10]; at 100.0 µM 69% | [11]; at 1.2 µM 0% | [11]; at 3.7 µM -1% | [11]; at 11.0 µM -3% | [11]; at 33.0 µM -5% | [11]; at 100.0 µM 47% | [12]; at 1.2 µM 2% | [12]; at 3.7 µM 5% | [12]; at 11.0 µM 5% | [12]; at 33.0 µM 14% | [12]; at 100.0 µM 49% | [13]; [17] 10% | [13]; [18] 31% | [14]; at 1.2 µM 7% | [14]; at 3.7 µM 7% | [14]; at 11.0 µM 26% | [14]; at 33.0 µM 24% | [14]; at 100.0 µM 67%

O=C(CNS(=O)(=O)Cc1ccccc1)NNc1ccccc1
active: [3]; at 50.0 µM 75.8% | [6]; [18] 71% | [13]; [17] 71% | [13]; [18] 90% | [14]; at 100.0 µM 83%
inactive: [1]; at 1.2 µM -1% | [1]; at 3.7 µM 2% | [1]; at 11.0 µM 12% | [1]; at 33.0 µM 35% | [1]; at 100.0 µM 44% | [15]; at 1.2 µM 2% | [15]; at 3.7 µM 4% | [15]; at 11.0 µM 22% | [15]; at 33.0 µM 43% | [15]; at 100.0 µM 58% | [16]; at 1.2 µM -1% | [16]; at 3.7 µM 12% | [16]; at 11.0 µM 14% | [16]; at 33.0 µM 16% | [16]; at 100.0 µM 16% | [3]; at 1.2 µM 2% | [3]; at 3.7 µM 4% | [3]; [17] 13% | [3]; at 11.0 µM 9% | [3]; at 33.0 µM 17% | [3]; [18] 64% | [3]; at 100.0 µM 24% | [4]; at 1.2 µM -1% | [4]; at 3.7 µM 0% | [4]; [17] -3% | [4]; at 11.0 µM 7% | [4]; at 33.0 µM 14% | [4]; [18] 9% | [4]; at 50.0 µM 62.5% | [4]; at 100.0 µM 16% | [5]; at 1.2 µM 0% | [5]; at 3.7 µM 3% | [5]; at 11.0 µM 6% | [5]; at 33.0 µM 13% | [5]; at 100.0 µM 20% | [6]; [17] 28% | [6]; at 50.0 µM 63.6% | [7]; at 1.2 µM 5% | [7]; at 3.7 µM 5% | [7]; at 11.0 µM 24% | [7]; at 33.0 µM 39% | [7]; at 100.0 µM 39% | [8]; [17] 8% | [8]; [18] 33% | [8]; at 50.0 µM 60% | [9]; at 1.2 µM 1% | [9]; at 3.7 µM 0% | [9]; [17] 5% | [9]; at 11.0 µM 2% | [9]; at 33.0 µM 8% | [9]; [18] 29% | [9]; at 50.0 µM 69.3% | [9]; at 100.0 µM 10% | [10]; at 1.2 µM 1% | [10]; at 3.7 µM 2% | [10]; at 11.0 µM 11% | [10]; at 33.0 µM 30% | [10]; at 100.0 µM 38% | [11]; at 1.2 µM -4% | [11]; at 3.7 µM 0% | [11]; at 11.0 µM 5% | [11]; at 33.0 µM 16% | [11]; at 100.0 µM 24% | [12]; at 1.2 µM -1% | [12]; at 3.7 µM -1% | [12]; at 11.0 µM 8% | [12]; at 33.0 µM 36% | [12]; at 100.0 µM 54% | [13]; at 50.0 µM 40.1% | [14]; at 1.2 µM 4% | [14]; at 3.7 µM 5% | [14]; at 11.0 µM 23% | [14]; at 33.0 µM 63%
